Data reported in PubChem BioAssay.
Calls of active or inactive are those of the source.

Key:
[1] = test system: PRMT1 (protein arginine N-methyltransferase 1); experiment: small molecules binding arginine methyltransferase PRMT1 – biochemical, small-molecule microarray, 635 nm fluorescence, primary screen (AID 1088); conditions: higher = more signal;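 note: binding of Prmt1 protein to compounds spotted on small-molecule microarray slides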
[2] = growth effects on S. cerevisiae YJM789 – YJM789 clinical isolate, OD600, 24 h, basal, primary screen (AID 1089); conditions: higher = more signal, called active from +8 up or from −8 down;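 note: growth of clinical yeast isolate S. cerevisiae YJM 789 seeded 1000 cells per well; test concentration not given here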
[3] = S. pombe growth modifiers, basal conditions – strain 972, OD600, 24 h, no modulator, primary screen (AID 1090);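 note: basal condition with compound alone and no growth modifier present; test concentration not given here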; conditions: S. pombe 972 growth, higher = more signal, called active from +8 up or from −8 down
[4] = budding yeast growth modifiers under rapamycin – strain BY4716, OD600, 96 h, primary screen (AID 1091); note: test concentration not given here; conditions: S. cerevisiae BY4716 + rapamycin, higher = more signal, called active from +8 up or from −8 down
[5] = target: Torsin-1A-interacting protein 2 (Homo sapiens) (UniProt Q8NFQ8); experiment: small molecules binding lysate-expressed LULL1 – cell lysate, human LULL1 lysate, 635/667 nm fluorescence, primary screen (AID 1092); conditions: small-molecule microarray, hLULL1 lysate binding, 635 nm fluorescence; higher = more signal;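 note: probe is lysate of COS7 cells overexpressing human LULL1; score merges per-feature 667 nm fluorescence with signal-to-noise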
Torsin-1A-interacting protein 2 (Homo sapiens), sequence (Q8NFQ8 whole entry, looked up): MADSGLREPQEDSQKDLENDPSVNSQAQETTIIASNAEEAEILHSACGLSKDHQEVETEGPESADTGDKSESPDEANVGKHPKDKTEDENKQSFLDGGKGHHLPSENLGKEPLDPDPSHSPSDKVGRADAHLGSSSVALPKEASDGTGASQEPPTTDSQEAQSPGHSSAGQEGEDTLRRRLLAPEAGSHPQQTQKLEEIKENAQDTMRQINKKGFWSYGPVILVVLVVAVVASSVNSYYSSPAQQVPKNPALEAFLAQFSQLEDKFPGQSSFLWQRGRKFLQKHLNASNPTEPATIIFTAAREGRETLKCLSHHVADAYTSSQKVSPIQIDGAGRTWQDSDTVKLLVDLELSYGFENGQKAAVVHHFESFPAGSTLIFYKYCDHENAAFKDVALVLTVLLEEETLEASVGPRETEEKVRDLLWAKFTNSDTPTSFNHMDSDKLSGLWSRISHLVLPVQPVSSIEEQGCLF

[6] = optical density change of DRC41 E. coli – strain DRC41, OD650, 24 h, E. coli filamentation project, primary screen (AID 1093);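 note: MC1000 strain lacking acrAB efflux and sulA so SOS filamentation is blocked; test concentration not given here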; conditions: E. coli DRC41 growth, higher = more signal, called active from +8 up or from −8 down
[7] = probe aLefty2 binding to arrayed compounds – biochemical, biotinylated probe, 635/667 nm fluorescence, primary screen (AID 1094); conditions: small-molecule microarray, higher = more signal;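 note: score merges spot fluorescence near 667 nm with spot signal-to-noise ratio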
[8] = test system: Noggin (protein binding on small-molecule microarray); experiment: small molecules binding Noggin protein – biochemical, 635/667 nm fluorescence, primary screen (AID 1095); conditions: 635 nm fluorescence, higher = more signal;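 note: score merges 667 nm feature fluorescence with signal to noise over triplicate slides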
[9] = target: Neurogenic locus notch homolog protein 3 (Homo sapiens) (UniProt Q9UM47); experiment: small molecules binding NOTCH3 protein – biochemical, 635/667 nm fluorescence, primary screen (AID 1096); conditions: small-molecule microarray, 635 nm fluorescence, higher = more signal
Neurogenic locus notch homolog protein 3 (Homo sapiens), sequence (Q9UM47 whole entry, looked up): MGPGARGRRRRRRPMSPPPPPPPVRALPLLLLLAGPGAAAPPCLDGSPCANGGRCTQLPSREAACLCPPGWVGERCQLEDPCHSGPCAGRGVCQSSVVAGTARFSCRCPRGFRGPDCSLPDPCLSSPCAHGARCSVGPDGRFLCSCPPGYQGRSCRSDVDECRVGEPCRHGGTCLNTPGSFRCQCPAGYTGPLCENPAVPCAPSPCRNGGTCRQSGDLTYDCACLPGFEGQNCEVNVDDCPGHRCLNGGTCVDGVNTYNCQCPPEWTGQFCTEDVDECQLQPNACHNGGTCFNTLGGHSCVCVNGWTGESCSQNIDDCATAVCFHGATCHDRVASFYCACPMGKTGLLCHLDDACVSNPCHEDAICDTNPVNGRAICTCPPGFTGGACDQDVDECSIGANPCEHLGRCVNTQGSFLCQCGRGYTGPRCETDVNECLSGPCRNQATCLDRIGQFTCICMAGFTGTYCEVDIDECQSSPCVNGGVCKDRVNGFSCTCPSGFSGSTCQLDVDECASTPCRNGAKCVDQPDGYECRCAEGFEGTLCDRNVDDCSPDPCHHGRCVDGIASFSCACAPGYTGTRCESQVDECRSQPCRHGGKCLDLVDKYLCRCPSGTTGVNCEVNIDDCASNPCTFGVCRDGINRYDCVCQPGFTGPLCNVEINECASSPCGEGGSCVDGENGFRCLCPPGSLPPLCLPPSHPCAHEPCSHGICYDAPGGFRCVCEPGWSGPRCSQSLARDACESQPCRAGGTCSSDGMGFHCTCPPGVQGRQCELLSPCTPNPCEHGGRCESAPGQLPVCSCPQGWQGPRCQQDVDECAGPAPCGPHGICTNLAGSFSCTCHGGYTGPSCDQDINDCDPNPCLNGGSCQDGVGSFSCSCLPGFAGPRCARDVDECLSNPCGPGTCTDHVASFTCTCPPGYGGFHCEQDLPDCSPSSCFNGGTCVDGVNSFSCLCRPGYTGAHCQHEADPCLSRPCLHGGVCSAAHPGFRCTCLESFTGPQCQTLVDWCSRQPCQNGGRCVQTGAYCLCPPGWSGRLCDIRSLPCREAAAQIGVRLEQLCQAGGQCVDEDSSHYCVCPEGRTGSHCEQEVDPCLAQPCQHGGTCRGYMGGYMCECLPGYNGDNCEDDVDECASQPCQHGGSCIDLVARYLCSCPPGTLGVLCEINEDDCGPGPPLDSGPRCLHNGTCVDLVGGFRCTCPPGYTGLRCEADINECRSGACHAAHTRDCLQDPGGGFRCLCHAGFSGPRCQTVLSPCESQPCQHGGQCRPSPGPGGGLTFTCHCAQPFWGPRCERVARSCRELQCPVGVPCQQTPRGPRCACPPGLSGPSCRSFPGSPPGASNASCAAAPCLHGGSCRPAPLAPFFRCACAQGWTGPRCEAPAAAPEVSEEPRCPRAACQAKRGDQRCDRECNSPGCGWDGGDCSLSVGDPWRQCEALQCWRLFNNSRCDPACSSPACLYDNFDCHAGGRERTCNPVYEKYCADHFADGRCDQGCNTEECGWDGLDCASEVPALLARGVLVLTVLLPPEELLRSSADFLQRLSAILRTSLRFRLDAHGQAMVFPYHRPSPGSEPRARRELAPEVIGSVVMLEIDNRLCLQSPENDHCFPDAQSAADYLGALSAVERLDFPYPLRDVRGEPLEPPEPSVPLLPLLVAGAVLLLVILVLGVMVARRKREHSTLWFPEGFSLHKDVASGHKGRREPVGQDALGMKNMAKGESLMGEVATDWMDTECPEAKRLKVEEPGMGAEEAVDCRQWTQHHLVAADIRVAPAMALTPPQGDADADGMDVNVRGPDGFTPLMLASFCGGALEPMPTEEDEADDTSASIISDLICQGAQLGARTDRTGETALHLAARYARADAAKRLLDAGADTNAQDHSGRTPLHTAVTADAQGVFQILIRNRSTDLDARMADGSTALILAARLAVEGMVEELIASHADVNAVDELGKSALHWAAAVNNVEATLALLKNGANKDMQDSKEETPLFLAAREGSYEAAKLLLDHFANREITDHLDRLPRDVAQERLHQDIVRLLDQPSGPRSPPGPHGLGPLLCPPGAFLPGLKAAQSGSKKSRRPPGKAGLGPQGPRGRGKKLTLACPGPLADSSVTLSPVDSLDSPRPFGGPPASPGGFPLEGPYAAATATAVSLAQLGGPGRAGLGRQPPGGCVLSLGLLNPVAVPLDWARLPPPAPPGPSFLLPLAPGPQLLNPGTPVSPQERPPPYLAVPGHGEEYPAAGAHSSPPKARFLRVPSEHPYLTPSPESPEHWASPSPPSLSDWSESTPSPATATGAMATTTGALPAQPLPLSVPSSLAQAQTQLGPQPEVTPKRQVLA

[10] = probe aEGFR binding to arrayed compounds – biochemical, biotinylated probe, 635/667 nm fluorescence, primary screen (AID 1097); conditions: small-molecule microarray, higher = more signal;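 note: probe is a biotinylated anti-EGFR antibody binding compounds printed on slides; score combines fluorescence near 667 nm and signal to noise of each spot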
[11] = test system: Plasmodium falciparum Sir2 (PF13_0152, Sir2A); experiment: Plasmodium falciparum Sir2A binding compounds – biochemical, small-molecule microarray, 635 nm fluorescence, primary screen (AID 1098); conditions: fluorescence 635 nm, higher = more signal;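 note: score merges spot fluorescence intensity with its signal-to-noise ratio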
[12] = probe aDKK1 binding to arrayed compounds – biochemical, biotinylated probe, 635/667 nm fluorescence, primary screen (AID 1099); conditions: small-molecule microarray, higher = more signal;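 note: score merges 667nm spot fluorescence with signal to noise across triplicate slides; reference of the scale not given here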
[13] = probe aCHRDL2 binding to arrayed compounds – biochemical, biotinylated probe, 635/667 nm fluorescence, primary screen (AID 1100); conditions: small-molecule microarray, higher = more signal
[14] = change in splice reporter luminescence, either direction, cell-based, HEK293, spliceosome inhibition project, primary screen (AID 1101); conditions: HEK293 splicing luciferase reporter, 24 h, higher = more signal, called active from +8 up or from −8 down;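 note: HEK293 cells carrying a splicing-competent luciferase reporter gene; test concentration not given here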
[15] = target: Fibroblast growth factor 10 (Homo sapiens) (UniProt O15520); experiment: compounds binding fibroblast growth factor 10 – biochemical, small-molecule microarray, 635 nm fluorescence, primary screen (AID 1102); conditions: FGF10 binding, fluorescence 635 nm, higher = more signal
Fibroblast growth factor 10 (Homo sapiens), sequence (O15520 whole entry, looked up): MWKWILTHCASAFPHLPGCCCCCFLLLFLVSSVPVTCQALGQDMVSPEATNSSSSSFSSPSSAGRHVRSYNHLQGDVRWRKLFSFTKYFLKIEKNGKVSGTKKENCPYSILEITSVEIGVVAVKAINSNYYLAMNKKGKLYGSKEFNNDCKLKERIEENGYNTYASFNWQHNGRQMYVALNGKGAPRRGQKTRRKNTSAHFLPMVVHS

[16] = test system: glycogen synthase kinase-3 (GSK3A per assay name; protocol says GSK3B); experiment: compounds binding glycogen synthase kinase-3 – biochemical, small-molecule microarray, 635 nm fluorescence, GSK3A, primary screen (AID 1103); conditions: fluorescence 635 nm, higher = more signal; note: the record names both GSK3A and GSK3B
[17] = target: Epidermal growth factor receptor (Homo sapiens) (UniProt P00533); experiment: compounds binding epidermal growth factor receptor – biochemical, small-molecule microarray, 635 nm fluorescence, primary screen (AID 1104); conditions: EGFR binding, higher = more signal;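 note: score merges 667 nm emission intensity with spot signal to noise over triplicate slides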
Epidermal growth factor receptor (Homo sapiens), sequence (P00533 whole entry, looked up): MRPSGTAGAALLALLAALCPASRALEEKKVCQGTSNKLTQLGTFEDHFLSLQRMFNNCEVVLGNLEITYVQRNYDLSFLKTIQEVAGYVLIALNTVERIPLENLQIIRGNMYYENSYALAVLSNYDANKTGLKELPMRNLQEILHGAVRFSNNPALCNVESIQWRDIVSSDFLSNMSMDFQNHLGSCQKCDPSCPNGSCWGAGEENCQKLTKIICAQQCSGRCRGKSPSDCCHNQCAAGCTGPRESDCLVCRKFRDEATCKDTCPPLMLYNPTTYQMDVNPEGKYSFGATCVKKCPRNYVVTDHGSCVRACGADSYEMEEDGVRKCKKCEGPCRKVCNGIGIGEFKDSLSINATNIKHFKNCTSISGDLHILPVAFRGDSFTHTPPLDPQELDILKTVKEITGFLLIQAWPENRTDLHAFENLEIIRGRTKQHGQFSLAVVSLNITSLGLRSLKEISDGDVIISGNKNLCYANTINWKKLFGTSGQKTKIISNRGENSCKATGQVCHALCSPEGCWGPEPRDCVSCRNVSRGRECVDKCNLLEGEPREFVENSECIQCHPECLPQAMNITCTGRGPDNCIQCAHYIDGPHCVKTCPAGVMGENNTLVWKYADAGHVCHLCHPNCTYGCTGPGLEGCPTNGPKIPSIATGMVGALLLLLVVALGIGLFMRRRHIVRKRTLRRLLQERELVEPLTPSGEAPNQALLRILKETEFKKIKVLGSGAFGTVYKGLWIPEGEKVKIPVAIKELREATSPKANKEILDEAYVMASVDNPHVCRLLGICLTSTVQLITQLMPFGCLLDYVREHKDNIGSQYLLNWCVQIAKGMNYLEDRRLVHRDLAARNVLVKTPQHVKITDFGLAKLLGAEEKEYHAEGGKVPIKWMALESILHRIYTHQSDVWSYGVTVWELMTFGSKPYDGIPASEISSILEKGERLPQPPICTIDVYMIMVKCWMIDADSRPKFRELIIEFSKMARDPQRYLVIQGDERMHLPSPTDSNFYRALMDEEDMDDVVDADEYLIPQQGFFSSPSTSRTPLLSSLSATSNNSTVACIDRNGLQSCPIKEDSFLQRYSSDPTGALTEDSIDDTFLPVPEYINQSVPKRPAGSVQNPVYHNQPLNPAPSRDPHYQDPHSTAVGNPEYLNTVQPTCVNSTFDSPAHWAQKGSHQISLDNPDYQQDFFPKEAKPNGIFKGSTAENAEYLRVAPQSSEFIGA

[18] = target: Follistatin-related protein 3 (Homo sapiens) (UniProt O95633); experiment: compounds binding follistatin-related protein 3 – biochemical, small-molecule microarray, 635 nm fluorescence, primary screen (AID 1105); conditions: FSTL3 binding, higher = more signal;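 note: score merges emission near 667 nm and signal to noise per printed spot across three slides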
Follistatin-related protein 3 (Homo sapiens), sequence (O95633 whole entry, looked up): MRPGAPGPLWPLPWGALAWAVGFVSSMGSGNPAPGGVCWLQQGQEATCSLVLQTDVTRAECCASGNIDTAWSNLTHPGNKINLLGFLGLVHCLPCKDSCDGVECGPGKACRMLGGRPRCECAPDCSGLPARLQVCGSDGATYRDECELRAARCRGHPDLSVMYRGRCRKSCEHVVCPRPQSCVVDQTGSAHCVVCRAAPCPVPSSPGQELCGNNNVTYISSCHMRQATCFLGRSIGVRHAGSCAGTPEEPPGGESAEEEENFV

[19] = target: Dickkopf-related protein 1 (Homo sapiens) (UniProt O94907); experiment: small molecules binding DKK1 protein – biochemical, small-molecule microarray, 635 nm fluorescence scan, primary screen (AID 1106); conditions: higher = more signal;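 note: score merges emission near 667 nm with signal to noise over three replicate slides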
Dickkopf-related protein 1 (Homo sapiens), sequence (O94907 whole entry, looked up): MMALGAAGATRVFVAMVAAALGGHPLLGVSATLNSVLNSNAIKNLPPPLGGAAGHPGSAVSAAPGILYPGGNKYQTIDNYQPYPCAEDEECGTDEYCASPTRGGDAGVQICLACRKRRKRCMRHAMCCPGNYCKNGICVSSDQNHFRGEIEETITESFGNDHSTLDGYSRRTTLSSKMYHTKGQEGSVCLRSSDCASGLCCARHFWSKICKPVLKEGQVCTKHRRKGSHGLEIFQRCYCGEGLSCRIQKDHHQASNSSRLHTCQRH

[20] = test system: Inhibin beta A chain (activin A); experiment: small molecules binding activin A – biochemical, small-molecule microarray, 635 nm fluorescence scan, primary screen (AID 1107); conditions: INHBA, higher = more signal;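 note: mouse activin A protein probed at 4.33 µg/mL on printed slides; score merges bound-protein fluorescence near 667 nm with spot signal-to-noise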

Structure (SMILES): CCOC(=O)C1=C[C@@H](C(C)(C)C)N(S(=O)(=O)c2ccc(C)cc2)[C@H]1c1ccc(OC)cc1
- composite z-score [1]: 1.55
- z-score [2]: 0.443 (inactive)
- z-score [3]: 2.17 (inactive)
- z-score [4]: 1.54 (inactive)
- composite z-score [5]: 3.07
- z-score [6]: 0.1 (inactive)
- composite z-score [7]: -0.0865
- composite z-score [8]: 1.18
- composite z-score [9]: 1.09
- composite z-score [10]: 0.0301
- composite z-score [11]: 0.463
- composite z-score [12]: 0.305
- composite z-score [13]: -0.0462
- z-score [14]: -1.5 (inactive)
- composite z-score [15]: 0.998
- composite z-score [16]: 1.29
- composite z-score [17]: 0.902
- composite z-score [18]: 1.27
- composite z-score [19]: 0.33
- composite z-score [20]: 0.318

Structure (SMILES): C=CC[C@]1(C(=O)NCCN2CCOCC2)N=C(c2ccc(OCCCO)cc2)O[C@H]1c1ccccc1
- composite z-score [1]: 1.17
- z-score [2]: -1.24 (inactive)
- z-score [3]: -0.577 (inactive)
- z-score [4]: -1.15 (inactive)
- composite z-score [5]: 2.65
- z-score [6]: 0.0059 (inactive)
- composite z-score [7]: 0.0365
- composite z-score [8]: 0.816
- composite z-score [9]: -0.398
- composite z-score [10]: 0.174
- composite z-score [11]: 1.52
- composite z-score [12]: -0.0845
- composite z-score [13]: 0.942
- z-score [14]: -0.4 (inactive)
- composite z-score [15]: 0.3
- composite z-score [16]: 0.866
- composite z-score [17]: -0.0911
- composite z-score [18]: 0.281
- composite z-score [19]: 0.418
- composite z-score [20]: 0.772

Structure (SMILES): C=CCNC(=O)[C@@H]1[C@H]2C(=O)O[C@H](c3ccccc3)[C@H](c3ccccc3)N2[C@H](c2ccc(O)cc2)[C@@]12C(=O)N(C(=O)OCCOC)c1ccc(C#CCC(C(=O)OC)C(=O)OC)cc12
- composite z-score [1]: 1.5
- z-score [2]: 1.03 (inactive)
- z-score [3]: 0.405 (inactive)
- z-score [4]: 0.624 (inactive)
- composite z-score [5]: 2.11
- z-score [6]: 1.19 (inactive)
- composite z-score [7]: -0.156
- composite z-score [8]: 1.03
- composite z-score [9]: 0.959
- composite z-score [10]: -0.027
- composite z-score [11]: 0.533
- composite z-score [12]: -0.0333
- composite z-score [13]: 0.0912
- z-score [14]: 0.942 (inactive)
- composite z-score [15]: 1.17
- composite z-score [16]: 0.611
- composite z-score [17]: 0.408
- composite z-score [18]: 1
- composite z-score [19]: 0.493
- composite z-score [20]: 0.273

Structure (SMILES): [N-]=[N+]=NCc1ccccc1C[C@]1(C(=O)N2CCCCC2)COC(c2ccc(OCCCO)cc2)=N1
- composite z-score [1]: 1.57
- z-score [2]: 0.504 (inactive)
- z-score [3]: -1.92 (inactive)
- z-score [4]: 34.8 (active)
- composite z-score [5]: 1.55
- z-score [6]: 3.43 (inactive)
- composite z-score [7]: 0.346
- composite z-score [8]: 0.683
- composite z-score [9]: 0.202
- composite z-score [10]: 0.306
- composite z-score [11]: 0.314
- composite z-score [12]: 0.0279
- composite z-score [13]: 0.552
- z-score [14]: 0.0234 (inactive)
- composite z-score [15]: 0.786
- composite z-score [16]: 1.02
- composite z-score [17]: 1.1
- composite z-score [18]: 0.636
- composite z-score [19]: 0.221
- composite z-score [20]: -0.297

Structure (SMILES): CCOC(=O)C[C@H]1[C@H](OC(=O)c2ccc(-c3ccccc3)cc2)[C@@H](NC(=O)C2CCCCC2)c2cc(OCCCO)ccc2N1C(=O)Cc1ccc(OC)cc1
- composite z-score [1]: 0.405
- z-score [2]: -0.253 (inactive)
- z-score [3]: -0.0766 (inactive)
- z-score [4]: 0.214 (inactive)
- composite z-score [5]: 0.852
- z-score [6]: -0.884 (inactive)
- composite z-score [7]: -0.141
- composite z-score [8]: -0.141
- composite z-score [9]: 0.375
- composite z-score [10]: -0.114
- composite z-score [11]: -0.186
- composite z-score [12]: 0.0229
- composite z-score [13]: 0.0338
- z-score [14]: -0.772 (inactive)
- composite z-score [15]: 0.135
- composite z-score [16]: 0.178
- composite z-score [17]: 0.273
- composite z-score [18]: 0.217
- composite z-score [19]: 0.0901
- composite z-score [20]: 0.647

Structure (SMILES): CCCCN1CC=CC23O[C@@H]4/C=C\CCC(C)OC(=O)C4[C@H]2C(=O)N(CCO)[C@@H]3C1=O (stereo not given in full)
- composite z-score [1]: -0.314
- z-score [2]: -1.64 (inactive)
- z-score [3]: -1.02 (inactive)
- z-score [4]: -1.2 (inactive)
- composite z-score [5]: 3.4
- z-score [6]: 2.26 (inactive)
- composite z-score [7]: 0.0469
- composite z-score [8]: -0.19
- composite z-score [9]: -0.342
- composite z-score [10]: -0.157
- composite z-score [11]: 1.38
- composite z-score [12]: -0.218
- composite z-score [13]: 0.64
- z-score [14]: 0.267 (inactive)
- composite z-score [15]: -1.17
- composite z-score [16]: -0.415
- composite z-score [17]: -0.652
- composite z-score [18]: -0.0882
- composite z-score [19]: -0.231
- composite z-score [20]: 1.19

Structure (SMILES): COC(=O)[C@@]1(Cc2ccc(F)cc2)[C@@H]2C(=CC(=O)[C@H]2CC(=O)C(=O)N2CCCC2)CN1C(=O)c1ccccc1
- composite z-score [1]: 1.55
- z-score [2]: -0.403 (inactive)
- z-score [3]: 0.0239 (inactive)
- z-score [4]: 0.413 (inactive)
- composite z-score [5]: 3.6
- z-score [6]: -0.074 (inactive)
- composite z-score [7]: 1.34
- composite z-score [8]: 1.32
- composite z-score [9]: 1.13
- composite z-score [10]: 1.08
- composite z-score [11]: 0.9
- composite z-score [12]: 1.72
- composite z-score [13]: 0.978
- z-score [14]: -4.12 (inactive)
- composite z-score [15]: 1.48
- composite z-score [16]: 0.573
- composite z-score [17]: 1.36
- composite z-score [18]: 1.39
- composite z-score [19]: 0.467
- composite z-score [20]: 1.19

Structure (SMILES): C=CC[C@]1(C(=O)NCC(O)CO)N=C(c2ccc(OCCCO)cc2)O[C@H]1c1ccccc1CN=[N+]=[N-] (stereo not given in full)
- composite z-score [1]: 1.01
- z-score [2]: -0.0604 (inactive)
- z-score [3]: -0.234 (inactive)
- z-score [4]: -0.83 (inactive)
- composite z-score [5]: 3.51
- z-score [6]: 0.384 (inactive)
- composite z-score [7]: 0.239
- composite z-score [8]: -0.62
- composite z-score [9]: -0.922
- composite z-score [10]: -0.0828
- composite z-score [11]: -0.285
- composite z-score [12]: 0.783
- composite z-score [13]: 1.18
- z-score [14]: 0.704 (inactive)
- composite z-score [15]: 0.722
- composite z-score [16]: 0.7
- composite z-score [17]: -2.08
- composite z-score [18]: -1.17
- composite z-score [19]: -0.471
- composite z-score [20]: 0.274

Structure (SMILES): O=C1N(Cc2ccccc2)Cc2ccccc2C[C@@]12COC(c1ccc(OCCCO)cc1)=N2
- composite z-score [1]: 1.38
- z-score [2]: 1.92 (inactive)
- z-score [3]: -1.05 (inactive)
- z-score [4]: 6.73 (inactive)
- composite z-score [5]: 1.79
- z-score [6]: 0.615 (inactive)
- composite z-score [7]: 0.363
- composite z-score [8]: 0.0489
- composite z-score [9]: 0.117
- composite z-score [10]: -0.0315
- composite z-score [11]: 0.631
- composite z-score [12]: 1.02
- composite z-score [13]: 1.27
- z-score [14]: 6.28 (inactive)
- composite z-score [15]: 0.334
- composite z-score [16]: 1.27
- composite z-score [17]: -0.622
- composite z-score [18]: 0.288
- composite z-score [19]: 0.306
- composite z-score [20]: 1.4
